Bioassay records from PubChem BioAssay.
DT40 TDP1 CPT = qHTS for Inhibitors of human tyrosyl-DNA phosphodiesterase 1 (TDP1): qHTS in cells in presence of CPT; AID 686979, 2013; Potency, µM (top dose mostly 46.2 µM), inactives show at the top dose activity change, negative = growth inhibition, actives largely listed as inhibitors; 12% of 420,000 active; chicken DT40 Tdp1-/-;hTDP1 cells + 20 nM CPT, ATP luminescence, 48 h; further: potency means the concentration at half of the fitted maximal effect; nearly all actives have a fitted effect of over 55% in size
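Chicken DT40 Tdp1-/- cells complemented with human TDP1, 400 cells/well, exposed to compounds plus 20 nM camptothecin for at least 48 h at 37 C; viability read as ATP content by CellTiter-Glo luminescence.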
IL1B secr inh = qHTS for Inhibitors of Inflammasome Signaling: IL-1-beta AlphaLISA Primary Screen | activity change, % at 57.5 µM | THP-1 LPS/ATP IL-1B secretion, AlphaLISA, 16 h; hits give low values | AID 743279, 2014 | 4.7% of 360,000 active; in the data active means activity change below about -50%; inconclusive means mostly about -30% to -49%
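THP-1 cells pretreated 1 hr with compounds (up to 57.5 uM final), then stimulated with LPS (250 ng/mL final) plus ATP (1.25 mM final); secreted IL-1B measured by AlphaLISA after 16 hr, decreased signal indicating inhibition.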
DT40 TDP1 no CPT = qHTS for Inhibitors of human tyrosyl-DNA phosphodiesterase 1 (TDP1): qHTS in cells in absence of CPT; Potency, µM (highest dose often 46.2 µM), without a hit: at the top dose activity change, negative = growth inhibition, usual class: inhibitors; DT40 Tdp1-/- hTDP1 cells, no CPT, ATP luminescence, 48 h; 15% of 420,000 active; AID 686978, 2013; further: potency means the concentration at half of the fitted maximal effect; nearly all actives have a fitted effect of over 55% in size
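Stably hTDP1-transfected Tdp1-null chicken DT40 cells were treated with library compounds minus camptothecin and grown for at least 48 hr at 37 °C, after which cellular ATP was quantified by luminescence.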
uPA surface inh = qHTS for Inhibitors of Cell Surface uPA Generation; AID 540303, 2011; Potency, µM (titrated, usually from 38.3 µM), for inactives: top-dose activity change, negative = inhibition, most hits filed as inhibitors; cell surface uPA generation assay, qHTS; 0.31% of 330,000 active; active means well fitted inhibition curve with a large enough effect; inconclusive means small, poorly fitted or top-dose-only effect; inactive means no such curve, though single readings can be large or run the other way; tested in mouse RAW 264.7 cells; further: potency means the concentration at half of the fitted maximal effect; nearly all actives have a fitted effect of over 55% in size
HT1080 IDH1KD tx = qHTS for induction of synthetic lethality in tumor cells producing 2HG: qHTS for the HT-1080-IDH1KD cell line; HT-1080 IDH1 knockdown viability, ATP luminescence, 48 h; Potency, µM (series often up to 46.1 µM), for inactives: at the top dose activity, negative = toxicity, most hits filed as cytotoxic; 2% of 360,000 active; AID 686971, 2013;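 further: potency means the concentration at half of the fitted maximal effect; 0% = DMSO wells and -100% = cell-free medium wells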
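HT-1080-IDH1KD cells (IDH1 knocked down), 750/well in RPMI with 5% FBS, treated with compound 48 h at 37 degrees C. Viability by CellTiter-Glo luminescence, normalised to DMSO and no-cell wells; concentration-response curves classed.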
HT1080NT lethal = qHTS for induction of synthetic lethality in tumor cells producing 2HG: qHTS for the HT-1080-NT fibrosarcoma cell line; HT-1080-NT fibrosarcoma viability, CellTiter-Glo ATP luminescence, 48 h; Potency, µM (highest dose often 46.1 µM), inactives show top-dose activity, negative = less viability, most hits filed as cytotoxic; 1.6% of 360,000 active; AID 686970, 2013;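 further: NT is the 2HG producing partner of a matched IDH1 knockdown line; potency means the concentration at half of the fitted maximal effect; 0% = DMSO-treated cells and -100% = media-only wells without cells; nearly all actives have a fitted effect of over 55% in size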
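Fibrosarcoma NT cells, 750 per well in 5% FBS RPMI, were exposed to compound for 48 hours. Viability: CellTiter-Glo luminescence.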
* hit, by the source's call; ? = inconclusive; . = no result shown; ! = not confirmed by another sample; [ ] = remark or other dose. Hits are enriched below; roughly 19% of the tested compounds scored in any of these assays. Unless noted, the call rests on the fitted dose curve; in most records, active means well fitted curve in the direction sought with a large enough effect; inconclusive means small, poorly fitted or top-dose-only effect, or another doubt; inactive means no such curve, though single readings can be large; an effect the other way counts as inactive or inconclusive. Unless noted, on the % scale 0 is the no-effect control and ±100 the full control effect.

SMILES	DT40 TDP1 CPT	IL1B secr inh	DT40 TDP1 no CPT	uPA surface inh	HT1080 IDH1KD tx	HT1080NT lethal
C[C@H]1CC[C@]2(NC1)O[C@H]1C[C@H]3[C@@H]4CC[C@H]5C[C@@H](O)CC[C@]5(C)[C@H]4CC[C@]3(C)[C@H]1[C@@H]2C	-3%	.	?	.	.	.
CCCCCCn1c(=O)c(C(=O)Nc2ncccc2C)c(O)c2ccccc21	4.1µM*	15	1.6µM*	?	?	?
CC[N+](CC)(CC)CCOC(=O)C(C1CCCC1)C1CCCC1	?	.	11µM*	.	.	.
CC(C)[C@H](N)C(=O)OCCOCn1cnc2c(=O)[nH]c(N)nc21	1.8µM*	5	2.9µM*	0%	9%	26%
O=C1CSC(c2ccccc2Cl)c2cc(Cl)ccc2N1 (stereo not given)	?	.	39µM*	.	.	.
CSc1ccc(C(=O)C2CCCN(Cc3cc4ccccc4[nH]3)C2)cc1 (stereo not given)	?	-100*	?	-1%	?	23µM*
CCCCn1c(=O)c(C(=O)Nc2ncccc2C)c(O)c2ccccc21	?	13	?	-13%	16µM*	23µM*
CN1C(=O)c2ccccc2Sc2ccc(NC(=O)c3ccc(C(F)(F)F)cc3)cc21	4.6µM*	.	2.9µM*	.	.	.
Nc1c(C(=O)OCC2CCCO2)c2nc3ccccc3nc2n1Cc1cccs1 (stereo not given)	?	-29	18µM*	11%	?	?
Cc1ccc(Cn2cccc(C(=O)Nc3ccc4c(c3)OCCO4)c2=O)cc1	21µM*	.	16µM*	.	.	.
O=C1CN=C(c2ccccc2)c2cc(Cl)ccc2N1	1%	-14	-7%	10%	-1%	-15%
COc1ccc(C(=O)O/N=C(/C(N)=O)P(=O)(OC(C)C)OC(C)C)cc1	?	.	?	-4%	?	?
CCOP(=O)(C#CC(C)(C)C)C1(O)CCCCC1 (stereo not given)	1%	19	-14%	5%	9%	10%
CCCCCCOc1ccc(CN2CCN(CCO)CC2)cc1	16µM*	?	21µM*	.	?	?
Cc1ccccc1Cn1cccc(C(=O)Nc2nc3ccccc3s2)c1=O	16µM*	.	16µM*	.	.	.
COc1ccc(C)cc1NC(=O)c1cccn(Cc2ccccc2Cl)c1=O	-29%	.	-1%	.	.	.
O=P(CCl)(Nc1ccccc1)C(Cl)(Cl)Cl (stereo not given)	22%	32	15%	4%	16%	11%
Cc1ccccc1Cn1cccc(C(=O)Nc2cc(Cl)ccc2C#N)c1=O	-4%	.	-29%	.	.	.
CN1C(=O)CCC2(C)C1=CCC1C2CCC2(C)C1CCC2(C)O (stereo not given)	-23%	3	-21%	1%	1%	1%
Cc1cc(C)cc(NC(=O)CN2C(=O)CN=C(c3ccccc3)c3cc(Cl)ccc32)c1	21µM*	.	?	.	.	.
CCC(=O)C1=C(c2cccc([N+](=O)[O-])c2)N(C(=O)CC)n2c(nnc2C2CCCCC2)S1	3.3µM*	.	4.1µM*	.	.	.
CCOC(=O)N1CCC(NC(=O)CCc2nc(C3=CCN(C)CC3)no2)CC1	-9%	-63*!	-10%	-4%	17%	7%
COc1cccc(C)c1NC1=NCCO1	-9%	5	-22%	.	-16%	1%
CCOc1cc2c(cc1OCC)-n1cccc1C(c1ccc(OC)cc1)NC2 (stereo not given)	?	-63*	18µM*	-6%	-6%	-18%
CCOC(=O)c1ccc(NC(=O)c2cccn(Cc3ccc(C)cc3)c2=O)cc1	?	.	-26%	.	.	.
SMILES	DT40 TDP1 CPT	IL1B secr inh	DT40 TDP1 no CPT	uPA surface inh	HT1080 IDH1KD tx	HT1080NT lethal
O=C(CSC1c2ccccc2-c2ccccc21)N/N=C/c1ccccc1C(=O)O	3%	25	?	-1%	-24%	-21%
COc1ccc(CC2C(=O)NC(C)C(=O)N(C)C3C(=O)N(C)C(Cc4ccc(O)c(c4)Oc4ccc(cc4)C3O)C(=O)NC(C)C(=O)NC(C)C(=O)N2C)cc1 (stereo not given)	0.016µM*	-101*	0.021µM*	-11%	0.073µM*	0.46µM*
CC1CCC2C(C)C(=O)OC3OC4(C)CCC1C32OO4 (stereo not given)	?	-13	0.84µM*!	-12%	-24%	-15%
Cc1ccc(S(=O)(=O)N(CC(=O)N/N=C\c2cccs2)c2cccc3cccnc23)cc1	9%	10	?	-3%	-2%	17%
COCCCNC(=O)c1c(N)n(Cc2ccco2)c2nc3ccccc3nc12	?	-55*	26µM*	9%	-2%	-6%
CCC(C)N1C(=O)/C(=C\c2cnc(N(C)C)nc2)C(=O)NC1=S (stereo not given)	?	-52*	?	5%	-25%	?
Cc1ccccc1-n1c(CNc2ccccc2)nc2ccccc2c1=O	?	11	?	?	?	-2%
CCOC(=O)c1c(-n2c(C)cc(/C=C3\C(=O)NC(=O)N(C)C3=O)c2C)sc2c1CCCC2	?	-73*	?	-1%	3%	14%
CN1CCC(C)(O)C2CCCCC21 (stereo not given)	10%	3	-3%	1%	15%	4%
Clc1cccc(/C=N\Nc2nccs2)c1	15µM*	2	4.6µM*	-4%	-14%	-6%
CC(=NCCC1=CCCCC1)c1c(O)[nH]c(=O)[nH]c1=O	-14%	-9	-22%	-1%	-30%	-3%
NC(=O)C1(N2CCCCC2)CCN(Cc2ccccc2)CC1	-14%	-20	-14%	-2%	7%	-1%
CCCCC(=O)N/N=C/c1c(O)n(CC)c(=S)[nH]c1=O	-3%	19	5%	10%	-12%	0%
N/C(=N/[N+](=O)[O-])N1CCN(C(=O)Oc2ccc([N+](=O)[O-])cc2)CC1	-11%	-13	-14%	1%	-9%	0%
CCCCn1c(O)c(C(=O)/C=C/c2ccc3c(c2)OCO3)c(=O)[nH]c1=O	?	-73*	?	1%	-2%	-3%
COC(=O)C1=C(c2cccc(OC)c2OC)C[C@@H]2CC[C@H]1N2C(=O)NCc1ccc(C(F)(F)F)cc1	-3%	-3	?	2%	0%	6%
